# Laboratory results reported in PubChem BioAssay (NCATS).
# Where “and” joins values, the source holds several entries; their conditions need not be identical. Identical values can stand only once. Inconclusive results are not listed. Where a call stands in place of a potency, no number is given. Some compounds were tested as several samples or in several runs, with calls that do not always agree. Calls of active or inactive are those of the source. Unless noted, the call rests on the fitted dose curve.
# Key:
# [1] = qHTS assay for small molecule agonists of retinoid X receptor alpha signaling (AID 588544); settings: HEK293T RXRa-UAS-bla, beta-lactamase reporter, 18 h; 530 nm emission
# [2] = target: Retinoic acid receptor RXR-alpha (Homo sapiens) (UniProt P19793); assay: as above; settings: HEK293T RXRa-UAS-bla, beta-lactamase reporter, 18 h; series mostly up to 76.7 µM
# Retinoic acid receptor RXR-alpha (Homo sapiens), sequence (P19793 whole entry, looked up): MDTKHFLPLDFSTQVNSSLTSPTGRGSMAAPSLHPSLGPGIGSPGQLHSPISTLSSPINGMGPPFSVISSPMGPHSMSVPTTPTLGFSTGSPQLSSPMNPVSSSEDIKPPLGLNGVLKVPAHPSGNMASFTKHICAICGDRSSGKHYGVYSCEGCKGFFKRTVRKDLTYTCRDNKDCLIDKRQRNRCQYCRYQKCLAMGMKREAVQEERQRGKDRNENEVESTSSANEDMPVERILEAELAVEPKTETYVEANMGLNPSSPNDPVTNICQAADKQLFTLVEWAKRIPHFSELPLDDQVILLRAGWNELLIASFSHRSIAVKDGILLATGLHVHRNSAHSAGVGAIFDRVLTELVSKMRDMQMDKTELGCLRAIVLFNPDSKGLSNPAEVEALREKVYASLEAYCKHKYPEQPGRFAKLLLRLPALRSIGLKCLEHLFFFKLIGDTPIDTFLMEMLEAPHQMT
# [3] = target: Thyroid hormone receptor beta (Homo sapiens) (UniProt P10828); assay: qHTS assay for small molecule agonists of thyroid hormone receptor beta signaling (AID 588545); settings: TR-UAS-bla GripTite HEK 293, beta-lactamase ratio, agonist mode, 18 h, percent of T3 response, DMSO as zero; series mostly up to 76.7 µM
# Thyroid hormone receptor beta (Homo sapiens), sequence (P10828 whole entry, looked up): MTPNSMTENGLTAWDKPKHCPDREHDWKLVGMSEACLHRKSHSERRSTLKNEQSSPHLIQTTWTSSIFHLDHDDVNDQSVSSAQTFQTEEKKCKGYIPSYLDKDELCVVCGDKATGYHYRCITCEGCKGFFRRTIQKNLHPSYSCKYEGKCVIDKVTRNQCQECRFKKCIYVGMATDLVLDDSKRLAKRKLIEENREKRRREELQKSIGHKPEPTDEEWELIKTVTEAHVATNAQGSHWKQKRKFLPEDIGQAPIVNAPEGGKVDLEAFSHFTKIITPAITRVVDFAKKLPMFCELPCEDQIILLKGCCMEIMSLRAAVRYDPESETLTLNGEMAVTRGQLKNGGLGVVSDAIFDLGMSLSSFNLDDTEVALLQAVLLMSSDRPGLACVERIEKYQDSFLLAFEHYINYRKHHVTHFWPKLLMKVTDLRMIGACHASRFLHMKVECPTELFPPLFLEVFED
# Method in brief: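 HEK 293 TR-UAS-bla; agonist mode; 18 hrs, 37 C; CCF4, ex 405/em 460 and 530 nm; norm. T3 10 nM = 100%, DMSO = 0%; Hill fit → EC50, efficacy.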
# [4] = qHTS assay for small molecule antagonists of retinoid X receptor alpha signaling (AID 588546; active means well fitted inhibition curve with a large enough effect in the signal ratio, with a control signal flat, not every such curve was filed as active; the % refers to the signal ratio; further: potency means the concentration at half of the fitted maximal effect;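 on max response: cells stimulated with 9-cis-retinoic acid as agonist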); settings: HEK293T RXRa-UAS-bla, beta-lactamase ratio, antagonist mode; measured here: W530 green channel, cytotoxicity proxy
# Method in brief: (§1)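 Beta-lactamase reporter inhibition, read as CCF4 fluorescence ratio (ex 405, em 460/530 nm) after 2 h at RT. HEK293T UAS-bla cells, 2500/well, were stimulated with 9-cis-RA at 500 or 100 nM final alongside test compound for 18 h at 37 C.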
# [5] = target: Retinoic acid receptor RXR-alpha (Homo sapiens) (UniProt P19793); assay: as above; settings: HEK293T RXRa-UAS-bla, beta-lactamase ratio, antagonist mode
# Method in brief: as §1
# [6] = target: Thyroid hormone receptor beta (Homo sapiens) (UniProt P10828); assay: qHTS assay for small molecule antagonists of thyroid hormone receptor beta signaling (AID 588547; active means well fitted inhibition curve with a large enough effect in the signal ratio, with a control signal flat, not every such curve was filed as active; the % refers to the signal ratio;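 further: cells stimulated with 0.4 nM T3 agonist during compound exposure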); settings: TR-UAS-bla HEK293, beta-lactamase ratio, antagonist mode, 18 h
# Method in brief: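 TR-UAS-bla GripTite HEK293 cells in 2% charcoal/dextran FBS medium; compounds 0.59 nM to 92 uM with T3 at 0.4nM final, 18 h at 37 C. Beta-lactamase read by CCF4 fluorescence (460/530 nm); Hill fits gave IC50 and efficacy.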
# [7] = target: Peroxisome proliferator-activated receptor gamma (Homo sapiens) (UniProt P37231); assay: qHTS assay for small molecule agonists of peroxisome proliferator-activated receptor gamma signaling (AID 588536; active means well fitted curve in the direction sought with a large enough effect in the signal ratio, with a control signal flat, not every such curve was filed as active; the % refers to the signal ratio); settings: HEK293 PPARg-UAS-bla, beta-lactamase ratio, 16 h, percent of rosiglitazone response, DMSO as zero; series mostly up to 76.7 µM
# Peroxisome proliferator-activated receptor gamma (Homo sapiens), sequence (P37231 whole entry, looked up): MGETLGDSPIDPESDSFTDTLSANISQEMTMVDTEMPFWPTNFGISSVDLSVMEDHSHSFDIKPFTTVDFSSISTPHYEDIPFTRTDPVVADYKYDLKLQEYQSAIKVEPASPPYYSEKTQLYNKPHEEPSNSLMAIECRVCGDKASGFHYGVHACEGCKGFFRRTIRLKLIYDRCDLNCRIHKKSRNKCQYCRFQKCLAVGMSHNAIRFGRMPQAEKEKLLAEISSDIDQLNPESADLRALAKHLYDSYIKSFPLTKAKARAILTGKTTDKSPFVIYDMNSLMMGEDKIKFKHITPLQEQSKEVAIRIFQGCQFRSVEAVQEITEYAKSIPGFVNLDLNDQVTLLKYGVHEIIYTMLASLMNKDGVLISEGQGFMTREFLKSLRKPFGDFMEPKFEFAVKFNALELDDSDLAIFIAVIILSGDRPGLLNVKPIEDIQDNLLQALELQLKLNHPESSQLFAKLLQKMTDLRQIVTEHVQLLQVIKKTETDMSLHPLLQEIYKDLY
# Method in brief: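 HEK293 UAS-bla reporter line, 1% charcoal/dextran FBS; titration, 16 h, 37 C; CCF4 loading 2 h RT; fluorescence 460/530 nm. Normalized to rosiglitazone 2 uM = 100%, DMSO = 0%.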
# [8] = target: Peroxisome proliferator-activated receptor gamma (Homo sapiens) (UniProt P37231); assay: qHTS assay for small molecule antagonists of peroxisome proliferator-activated receptor gamma signaling (AID 588537; active means well fitted inhibition curve with a large enough effect in the signal ratio, with a control signal flat, not every such curve was filed as active; the % refers to the signal ratio; further: potency means the concentration at half of the fitted maximal effect); settings: HEK293 PPARg-UAS-bla, beta-lactamase ratio, antagonist mode; series mostly up to 76.8 µM
# Method in brief: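 PPARγ-UAS-bla HEK293 cells (3000/well) in 1% charcoal/dextran-stripped FBS are treated with compound, then stimulated with 50 nM rosiglitazone for 16 h at 37 °C. Read-out is CCF4 β-lactamase fluorescence after 2 h at RT. IC50 comes from Hill fits normalised to rosiglitazone and DMSO.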
# [9] = target: Vitamin D3 receptor (Homo sapiens) (UniProt P11473); assay: qHTS assay for small molecule antagonists of vitamin D receptor signaling (AID 588541); settings: HEK293T VDR-UAS-bla, beta-lactamase ratio, antagonist mode; series mostly up to 76.7 µM; further: potency means the concentration at half of the fitted maximal effect
# Vitamin D3 receptor (Homo sapiens), sequence (P11473 whole entry, looked up): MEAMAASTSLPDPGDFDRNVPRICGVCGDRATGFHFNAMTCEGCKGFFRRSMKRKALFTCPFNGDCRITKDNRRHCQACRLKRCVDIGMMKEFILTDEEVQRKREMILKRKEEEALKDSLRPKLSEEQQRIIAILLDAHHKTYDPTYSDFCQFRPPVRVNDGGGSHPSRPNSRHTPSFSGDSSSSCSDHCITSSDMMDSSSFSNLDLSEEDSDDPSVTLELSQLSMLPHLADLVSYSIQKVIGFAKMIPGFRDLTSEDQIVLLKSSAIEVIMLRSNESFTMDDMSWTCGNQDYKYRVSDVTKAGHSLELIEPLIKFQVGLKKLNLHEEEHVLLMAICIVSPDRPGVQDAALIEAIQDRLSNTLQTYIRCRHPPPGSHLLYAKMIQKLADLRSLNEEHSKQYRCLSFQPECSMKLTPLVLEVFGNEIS
# Method in brief: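 VDR-UAS-bla HEK293T cells in 2% charcoal-stripped FBS were stimulated with 1-alpha,25-dihydroxyvitamin D3 (3 nM final) plus compound for 16 h at 37 C. The beta-lactamase CCF4 readout was normalized to 50 nM agonist and DMSO, and Hill fits gave IC50.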
# [10] = target: Peroxisome proliferator-activated receptor delta (Homo sapiens) (UniProt Q03181); assay: qHTS assay for small molecule antagonists of peroxisome proliferator-activated receptor delta signaling (AID 588535; active means well fitted inhibition curve with a large enough effect in the signal ratio, with a control signal flat, not every such curve was filed as active; the % refers to the signal ratio); settings: HEK293T PPARd-UAS-bla, beta-lactamase FRET ratio, 18 h; series mostly up to 76.7 µM
# Peroxisome proliferator-activated receptor delta (Homo sapiens), sequence (Q03181 whole entry, looked up): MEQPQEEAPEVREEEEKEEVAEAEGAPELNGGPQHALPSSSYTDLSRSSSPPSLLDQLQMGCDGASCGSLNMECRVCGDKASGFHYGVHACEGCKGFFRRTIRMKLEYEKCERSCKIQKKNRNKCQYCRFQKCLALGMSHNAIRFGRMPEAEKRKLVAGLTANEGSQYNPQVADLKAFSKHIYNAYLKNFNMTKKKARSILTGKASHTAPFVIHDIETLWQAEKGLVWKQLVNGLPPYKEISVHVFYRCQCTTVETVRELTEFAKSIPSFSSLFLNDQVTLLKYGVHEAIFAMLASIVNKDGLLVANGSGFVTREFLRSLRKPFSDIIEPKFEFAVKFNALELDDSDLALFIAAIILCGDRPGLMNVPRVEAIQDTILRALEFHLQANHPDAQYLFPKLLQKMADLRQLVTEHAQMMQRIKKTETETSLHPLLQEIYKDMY
# Method in brief: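 Antagonist-mode beta-lactamase reporter (GeneBLAzer PPAR-delta-UAS-bla) in HEK293T cells, 2% charcoal/dextran FBS, 4000 cells/well. Compound titrations, 18 h at 37 C; CCF4 ratio read, IC50 and efficacy from Hill fits.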
SMILES,max response [1],outcome [2],outcome [3],max response [4],max response [5],activity change % (negative = inhibition) [6],outcome [7],Potency [8],Potency [9],outcome [10],Potency [5]
OC[C@H]1O[C@@H]2O[C@H]3[C@H](O)[C@@H](O)[C@@H](O[C@H]4[C@H](O)[C@@H](O)[C@@H](O[C@H]5[C@H](O)[C@@H](O)[C@@H](O[C@H]6[C@H](O)[C@@H](O)[C@@H](O[C@H]7[C@H](O)[C@@H](O)[C@@H](O[C@H]8[C@H](O)[C@@H](O)[C@@H](O[C@H]1[C@H](O)[C@H]2O)O[C@@H]8CO)O[C@@H]7CO)O[C@@H]6CO)O[C@@H]5CO)O[C@@H]4CO)O[C@@H]3CO,2.91%,inactive,inactive,2.41%,10.2% (inactive),2.69% (inactive),,,,,
O=C(O)c1ccc(S(=O)(=O)N(Cl)Cl)cc1,-8.23%,inactive,inactive,-4.72%,3.99% (inactive),9.05% (inactive),inactive,inactive,,,
CCCCCCCCCCCCCCCC(=O)O,-15.5%,inactive,inactive,-11.4%,0.179% (inactive),13.6% (inactive),inactive,,inactive,,
COc1cc([C@H]2Oc3cc([C@H]4Oc5cc(O)cc(O)c5C(=O)[C@@H]4O)ccc3O[C@@H]2CO)ccc1O,,,,,,,,,inactive,,
CC1(C)OC[C@@H]2O[C@@]3(C(=O)O)OC(C)(C)O[C@H]3[C@@H]2O1,0.747%,inactive,inactive,-2.62%,1.08% (inactive),-3.12% (inactive),inactive,inactive,inactive,,
CCOc1ccccc1C(N)=O,-15.7%,inactive,,-1.33%,0.966% (inactive),7.81% (inactive),inactive,inactive,inactive,inactive,
CCCCOC(=O)CC(CC(=O)OCCCC)(OC(C)=O)C(=O)OCCCC,10.7%,inactive,inactive,-7.31%,-5.69% (inactive),12.8% (inactive),inactive,inactive,inactive,inactive,
CCCCCCCCCCCCCC(=O)OC(C)C,-13.5%,inactive,inactive,-10.1%,7.8% (inactive),,inactive,inactive,inactive,,
CCCCC(CC)COC(=O)c1ccc(N(C)C)cc1 (centres undefined),-13.5%,inactive,inactive,-15.4% and -7.64%,-1.36% (inactive) and 6.53% (inactive),-0.537% (inactive) and 3.83% (inactive),inactive,inactive,inactive,inactive,
CCCN(CCC)S(=O)(=O)c1ccc(C(=O)O)cc1,-13.7% and -10.4%,inactive,inactive,-8.2% and -10.3%,6.91% (inactive) and 7.89% (inactive),8.08% (inactive) and 3.53% (inactive),inactive,inactive,inactive,inactive,
COc1ccc(C(Cl)=C(c2ccc(OC)cc2)c2ccc(OC)cc2)cc1,-9.29%,inactive,inactive,-0.236%,-16% (inactive),-9.92% (inactive),,,inactive,inactive,
C#C[C@]1(O)CC[C@H]2[C@@H]3CCC4=Cc5oncc5C[C@]4(C)[C@H]3CC[C@@]21C,27%,inactive,,10.7%,-13.1% (inactive),,inactive,,,,
COc1ccc(C(=O)c2ccccc2)c(O)c1,,,inactive,4.73% and -13.9%,-9.82% (inactive) and -18.3% (inactive),-24% (inactive) and 5.53% (inactive),inactive,inactive,,inactive,
CCCCCCCC/C=C\CCCCCCCCN,-3%,inactive,inactive,0.483%,8.18% (inactive),-4.57% (inactive),,,inactive,inactive,
C=C[C@@]1(C)CC(=O)[C@]2(O)[C@@]3(C)[C@@H](O)CCC(C)(C)[C@@H]3[C@H](O)[C@H](OC(C)=O)[C@@]2(C)O1,,,inactive,,,10.4% (inactive),,inactive,inactive,,
CCCCCCCCCCCCCCCCO,2.95%,inactive,inactive,-10.1%,-12.7% (inactive),11.7% (inactive),inactive,inactive,inactive,inactive,
CCCCCCCCOc1ccc(C(=O)c2ccccc2)c(O)c1,-1.02%,inactive,inactive,-13.7%,-18.6% (inactive),-1.54% (inactive),inactive,inactive,inactive,inactive,
C/C=C/c1ccc(O)c(OC)c1,-13.6% and -6.37%,inactive,,1.1% and -9.34%,2.19% (inactive) and -7.41% (inactive),,inactive,inactive,,inactive,
Oc1ccc(Cl)cc1Cc1cc(Cl)ccc1O,-27.5% and -0.357%,inactive,inactive,,,,,,inactive,,
NCCNc1cccc2ccccc12,15.9%,inactive,inactive,2.26% and -22%,-21.1% (inactive),-5.49% (inactive),inactive,39.8 µM (active),inactive and 31.6 µM (active),inactive,44.7 µM (active)
CC(C)(C)CC(C)(C)c1ccc(O)c(-n2nc3ccccc3n2)c1,,,inactive,,,-12.9% (inactive),,inactive,inactive,,
NC(=O)c1ccccc1O,-2.87%,inactive,inactive,-19%,18.9% (inactive),-15.4% (inactive),inactive,,inactive,inactive,
CCOc1ccc(NC(C)=O)cc1,2.99% and -14.4%,inactive,inactive,-2.9% and -4.43%,-12.1% (inactive) and 5.41% (inactive),4.97% (inactive),inactive,inactive,inactive,,
CC1(COc2ccc(CC3SC(=O)NC3=O)cc2)CCCCC1 (centres undefined),,,inactive,20.2%,-22.1% (inactive),-31.9% (inactive),,,,,
Oc1c(Cl)cc(Cl)c(Cl)c1Cc1c(O)c(Cl)cc(Cl)c1Cl,,,,,,,,,inactive,,
CN(C)C(=O)Nc1ccc(Cl)c(Cl)c1,-0.181%,inactive,inactive,0.705%,4.3% (inactive),-2.96% (inactive),inactive,inactive,,inactive,
